Data from PubChem BioAssay AID493168 (National Center for Advancing Translational Sciences (NCATS), 2011).
Inconclusive results are not listed. Active and inactive are the calls of the source. The call rests on the fitted dose curve; in most records, active means well fitted inhibition curve with a large enough effect; inconclusive means small, poorly fitted or top-dose-only effect, or effect the other way; inactive means flat fitted curve, though single readings scatter.

biological target: Ubiquitin carboxyl-terminal hydrolase 2 (Homo sapiens) (UniProt O75604); test: Confirmation Assay for Inhibitors of Ubiquitin-specific Protease USP2a Using CHOP2 as the Reporter; settings: USP2 core, Ub-CHOP2 coupled reporter fluorescence; series mostly up to 38.3 µM; activity change, negative = inhibition: at the top concentration; further: nearly all actives have a fitted effect of over 55% in size;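 on activity change, negative = inhibition: plate controls were DMSO wells for no effect and full inhibition by NEM control for full effect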
Sequence (O75604 whole entry, looked up): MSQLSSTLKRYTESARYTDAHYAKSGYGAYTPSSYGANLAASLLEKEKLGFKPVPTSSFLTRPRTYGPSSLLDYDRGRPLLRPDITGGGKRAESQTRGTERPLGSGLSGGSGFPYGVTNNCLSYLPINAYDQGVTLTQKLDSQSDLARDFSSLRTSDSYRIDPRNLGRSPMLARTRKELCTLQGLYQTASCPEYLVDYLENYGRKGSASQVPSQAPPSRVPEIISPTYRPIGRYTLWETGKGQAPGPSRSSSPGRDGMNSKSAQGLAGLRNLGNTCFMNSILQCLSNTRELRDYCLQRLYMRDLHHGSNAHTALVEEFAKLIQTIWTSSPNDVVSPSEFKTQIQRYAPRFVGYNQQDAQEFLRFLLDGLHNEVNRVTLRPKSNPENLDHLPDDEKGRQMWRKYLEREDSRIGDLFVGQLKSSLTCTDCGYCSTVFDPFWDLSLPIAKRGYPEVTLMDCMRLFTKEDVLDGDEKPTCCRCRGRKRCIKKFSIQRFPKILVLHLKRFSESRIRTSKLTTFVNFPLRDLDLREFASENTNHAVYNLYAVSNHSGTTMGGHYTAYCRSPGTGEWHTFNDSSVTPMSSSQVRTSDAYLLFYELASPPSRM
How it was run: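 Ub-CHOP2 cleavage coupled to reporter activation was read by fluorescence after 60 min at RT, with 25 nM final Ub-CHOP2 and substrate. Enzyme (10 nM final USP2 core) first sat 30 min with compound; data were normalized to NEM and fitted to concentration-response curves.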
Potency means the concentration at half of the fitted maximal effect.

SMILES | activity change, negative = inhibition | Potency
COC(=O)C1Sc2[nH]c(=O)sc2C(c2ccc(Cl)cc2)C1C(=O)OC (centres undefined) | 0.734% (inactive) | –
Cc1cc(=O)n2[nH]c(-c3sccc3-n3c(C)ccc3C)cc2n1 | -6.92% (inactive) | –
CNc1nc(OCCNC(=O)Nc2ccccc2)nc(N2CCOCC2)n1 | -0.528% (inactive) | –
O=C(COc1ccccc1)NCCSc1ccccc1 | -2.69% (inactive) | –
Cc1cc2c(c(=O)n1CC1CCCO1)C(c1ccco1)C(C#N)=C(N)O2 (centres undefined) | 6.21% (inactive) | –
CN(C)c1ccc(/C=C(/NC(=O)c2ccccc2)C(=O)N/N=C/c2ccc([N+](=O)[O-])c(O)c2)cc1 | -15.8% (inactive) | –
COc1ccc(NC(=O)C2CC(=O)OC2c2ccccc2)cc1 (centres undefined) | 1.9% (inactive) | –
O=C(Nc1nnc(-c2ccco2)s1)C1CCCCC1 | 0.407% (inactive) | –
Cc1c(C(=O)NCc2c(F)cc(F)cc2F)oc2ccc(S(=O)(=O)N3CCOCC3)cc12 | -1.34% (inactive) | –
CC1CC(C)CN(C(=O)CSc2nnc(-c3ccc(Cl)cc3)o2)C1 (centres undefined) | -4.82% (inactive) | –
O=C(COC(=O)c1ccc(F)c(S(=O)(=O)N2CCOCC2)c1)c1ccccc1 | 0.56% (inactive) | –
CCOC(=O)COc1ccccc1/C=N/O | -2.24% (inactive) | –
Cc1ccc(SCC(=O)Nc2ccc(C(=O)Nc3ccc(O)cc3)cc2)cc1 | -2.22% (inactive) | –
CC[C@]12c3[nH]c4cc(-c5ccco5)ccc4c3CCN1C(=O)[C@@H](CC(=O)NC/C=C(\C)CCC=C(C)C)C[C@@H]2C(=O)N1CCN(C(=O)C2CC2)CC1 | -2.16% (inactive) | –
COc1ccc(/C=C2/SC(=S)N(c3ccc(S(=O)(=O)Nc4nccs4)cc3)C2=O)cc1 | – | 13.1 µM (active)
O=C(Cc1ccccc1)Nc1cccc(N2CCCC2)c1 | -9.77% (inactive) | –
Cc1ccc(C)c(OCC(=O)Nc2cc(NC(=O)COc3cc(C)ccc3C)cc(C(=O)O)c2)c1 | -15.4% (inactive) | –
Cc1ccc(O)c(CC(C)C)n1 | -2.58% (inactive) | –
COc1cccc(N2C(=O)C3CCCN3C2c2ccc(N(C)C)cc2)c1 (centres undefined) | -1.37% (inactive) | –
CCCCOC1(c2ccccc2)NC(=S)NN=C1c1ccccc1 (centres undefined) | 2.46% (inactive) | –

SMILES | activity change, negative = inhibition | Potency
CC(=O)O[C@H]1[C@H](O)[C@H](Oc2c(O)c(C)c3c4c2[C@@H](C)CC[C@@H]4[C@@H](C)C[C@H]3C=C(C)C)O[C@@H](C)[C@H]1O | -3.83% (inactive) | –
C#CCOCCOCCOCCNc1nc(N2CCN(C(=O)CCCCCCCCCCNC(=O)[C@@H](CCSC)n3cc(CCO)nn3)CC2)nc(N2CCN(C(=O)CCCCCCCCCCNC(=O)[C@H](CCCN=C(N)N)n3cc(C[C@@H](C)CC)nn3)CC2)n1 | – | 13.1 µM (active)
CC(=O)c1cccc(NC(=O)C(C)OC(=O)c2cc(=O)[nH]c3ccccc23)c1 (centres undefined) | – | 6.56 µM (active)
CCCSCCCNC(=O)CC1Oc2ccccc2NC1=O (centres undefined) | -2.19% (inactive) | –
CC(=O)OCC(=O)Nc1ccc(Cl)cc1Cl | 0.0981% (inactive) | –
O/N=C/c1ccccc1OCc1ccccc1F | 3.9% (inactive) | –
N#Cc1cccc(C(=O)N(CCc2ccccc2)Cc2cccs2)c1 | -0.668% (inactive) | –
Cc1cc(NC(=O)COC(=O)CCCOc2ccc(Cl)cc2C)no1 | -1% (inactive) | –
COC(=O)CCC/C=C1/SCC(NC(=O)c2ccccc2)C1=O (centres undefined) | -11% (inactive) | –
Cc1ccc(/C=N/NC(=O)c2cc(-c3ccc(C)o3)[nH]n2)cc1 | -3.8% (inactive) | –
CN(C)C=Nc1ncc2c3ccccc3n(CCN(C)C)c2c1C#N | -4.97% (inactive) | –
Cc1c(C(=O)Nc2ccc3c4c(cccc24)CC3)cccc1[N+](=O)[O-] | 1.37% (inactive) | –
O=C(c1ccccc1)N1CCN(C(=O)N2CCCCC2)CC1 | -1.38% (inactive) | –
O=C(Nc1ccc(Nc2ccncc2)cc1)c1ccc(Nc2ccnc3ccc([N+](=O)[O-])cc23)cc1[N+](=O)[O-] | -16.8% (inactive) | –
O=C(CSc1nnc(SCc2ccccc2)s1)N/N=C/C=C/c1ccco1 | – | 13.1 µM (active)
Cc1ccc2oc(=O)c3cnn(CC(=O)NCCCOC(C)C)c3c2c1 | 3.71% (inactive) | –
CC(C)(C)NC(=O)C(c1ccco1)N(C(=O)c1ccc(CN2CCOCC2)o1)c1ccccc1 (centres undefined) | 0.713% (inactive) | –
CC(=O)c1ccc(NC(=O)CC(NCCC2=CCCCC2)C(=O)O)cc1 (centres undefined) | -0.641% (inactive) | –
Nc1c(C(=O)Nc2ccc3c(c2)OCCO3)nnn1CCc1ccccc1 | -2.78% (inactive) | –
